Screening results (PubChem)
Cruzain inh noDet: qHTS Assay for Promiscuous and Specific Inhibitors of Cruzain (without detergent); Potency, µM, actives largely listed as inhibitors; purified cruzain, Z-FR-AMC fluorescence, no detergent; 2.3% of 200,000 active; Cruzipain (Trypanosoma cruzi), P25779; further: nearly all actives have a fitted effect of over 40% in size
Target sequence (P25779 123-467 limits assumed): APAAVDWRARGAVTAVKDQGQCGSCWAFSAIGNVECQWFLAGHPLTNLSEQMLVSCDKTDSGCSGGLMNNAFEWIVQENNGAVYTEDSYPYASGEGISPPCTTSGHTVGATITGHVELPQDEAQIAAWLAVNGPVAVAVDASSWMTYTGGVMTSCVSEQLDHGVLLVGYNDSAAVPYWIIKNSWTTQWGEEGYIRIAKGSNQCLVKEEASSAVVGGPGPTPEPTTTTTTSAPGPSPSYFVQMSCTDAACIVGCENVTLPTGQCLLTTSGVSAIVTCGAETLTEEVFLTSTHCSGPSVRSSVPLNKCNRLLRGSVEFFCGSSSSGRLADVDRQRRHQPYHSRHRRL
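Purified cruzain at 1.5 nM, pre-incubated 15 min with compound at room temperature in 100 mM sodium acetate pH 5.5, 5 mM DTT, 0.00005% Triton X-100. Reaction started with 2 uM Z-FR-AMC; AMC fluorescence increase over 60 s gives rate.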
Cruzain Triton: qHTS Assay for Promiscuous and Specific Inhibitors of Cruzain (with detergent); 0.43% of 200,000 active; Potency, µM, most hits filed as inhibitors; purified cruzain, Z-FR-AMC fluorescence, 0.01% Triton; Cruzipain (Trypanosoma cruzi), P25779; further: nearly all actives have a fitted effect of over 40% in size
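Detergent-containing run (0.01% Triton X-100) in acetate buffer pH 5.5 with 5 mM DTT: enzyme at 1.5 nM final, 15 min compound preincubation at room temperature, then 2 uM Z-FR-AMC substrate. Activity taken as 60 s fluorescence increase at 360/450 nm.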
Numbers stand for hits; - = inactive; ? = inconclusive. The list is not random: actives were taken first. Their share in the collection is about 2.6%. The call rests on the fitted dose curve; in most records, active means well fitted curve in the direction sought with a large enough effect; inconclusive means small, poorly fitted or top-dose-only effect, or another doubt; inactive means no such curve, though single readings can be large; an effect the other way counts as inactive or inconclusive.

SMILES	Cruzain inh noDet	Cruzain Triton
Cc1nn(C(=O)c2ccccc2F)c(C)c1S(=O)(=O)N1CCOCC1	-	-
Oc1ccc(CN2CCCc3ccccc32)c2cccnc12	25.1µM	-
CCC(=O)CCC(=O)c1ccc2ccccc2c1	-	-
Cc1ccc(-n2c(SCC(=O)Nc3ccc4c(c3)OCO4)nc3c([nH]c4ccccc43)c2=O)cc1	13µM	-
Cc1cccc(C(=O)NNC(=O)c2cc3cc4ccccc4nc3s2)c1	20µM	-
COc1ccc(Nc2ncnc3sc(-c4ccccc4)cc23)cc1	32µM	-
CC(C)c1nn2c(=O)cc(COC(=O)c3ccco3)nc2s1	-	-
Clc1cccc(/C=N\Nc2nccs2)c1	16µM	25µM
COc1cc(-c2ccno2)ccc1S(=O)(=O)N1CCN(c2ccc(C(C)=O)cc2)CC1	-	-
N#CC(=NCCO)C1=C(O)c2ccccc2C1=O	-	-
CCC(=O)Nc1ccc(CC)cc1-c1nc2ccccc2n(CC(=O)Nc2cccc(OC)c2)c1=O	-	-
CCOC(=O)CN(Cc1ccccc1)C(C(=O)NC1CCCCC1)c1ccc(C)cc1 (stereo not drawn)	-	-
Cc1ccc(C)c(S(=O)(=O)N2CCN(C(C(=O)Nc3ccc(F)cc3)c3ccccc3)CC2)c1 (stereo not drawn)	25µM	-
O=c1[nH]c(-c2ccc(Cl)cc2)nc2c1cnn2-c1ccccc1	25.1µM	-
Cc1cc(F)ccc1NCc1ccccc1-c1nnc(-c2ccccc2Cl)o1	-	-
COc1ccc(-n2nnnc2SCC(=O)NCCc2ccccc2)cc1	-	-
O=C(COC(=O)c1ccc(-c2ccc([N+](=O)[O-])cc2)o1)NC(=O)NC12CC3CC(CC(C3)C1)C2	25µM	-
CCOc1ccc(CNS(=O)(=O)c2ccc(-c3coc(C)n3)cc2)cc1OC	?	-
CCOC(=O)c1sc(-n2[nH]c(C)cc2=O)nc1C	-	?
COc1ccc(NC2C[C@H]3CCCC(=O)N4CC[C@@H](C2)[C@@H]34)cc1 (stereo partly drawn)	-	-
Cc1nn(C)c2nc(NNC(=O)Nc3cc(Cl)nc(Cl)c3)cc(C(C)C)c12	-	-
O=C(Nc1cc(Cl)ccc1Cl)c1ccc(-c2ccccc2)cc1	-	-
COc1ccc(C(NC(=O)c2ccc(-c3ccccc3)cc2)c2ccccc2)cc1 (stereo not drawn)	7.94µM	-
Oc1ccc(Br)cc1-c1cc(-c2ccc(Cl)cc2)n[nH]1	32µM	-
O=C(Nc1ccc(OC(=O)c2ccccc2)c(-c2nc3ccccc3s2)c1)c1ccccc1	7.94µM	-
SMILES	Cruzain inh noDet	Cruzain Triton
Cc1ccc(-c2nn(-c3ccccc3)cc2/C=N/NC(=O)c2ccc(Br)o2)cc1	?	-
CCOc1ccc(OCC)c(NC(=O)C(NS(=O)(=O)c2ccc(Br)s2)c2ccccc2)c1 (stereo not drawn)	10µM	-
O=C(/C=C/c1cccc([N+](=O)[O-])c1)Nc1ccc(NC(=O)c2cccs2)cc1	20µM	-
COc1ccc(C)cc1NC(=O)c1ccc(N(C)S(C)(=O)=O)cc1	-	-
COc1cc(-c2nc(-c3ccc4c(c3)-c3ccccc3S4(=O)=O)c(-c3ccccc3)[nH]2)cc(OC)c1OC	-	-
Cc1ccc(NC(=S)/C(=C(\[O-])c2ccc(C)c([N+](=O)[O-])c2)[n+]2ccccc2)cc1C	25µM	-
Cc1ccc(Cn2ccc(NC(=O)c3cc4nc5c(c(C(F)(F)F)n4n3)CCc3ccccc3-5)n2)cc1	-	-
N=C1/C(=C/c2cccn2CCOc2ccccc2)C(=O)N=C2SC=C(c3ccccc3)N12	6.3µM	-
CCCCc1ccc(-c2c(C#N)c(N)nc3c2CCCC3)s1	25.1µM	-
CCOC(=O)c1c(C)[nH]c(C(=O)CSc2nnc(Nc3ccccc3F)s2)c1C	13µM	-
CCc1ccc(OCC(=O)Nc2c(C(=O)c3ccc(Br)cc3)oc3ccccc23)cc1	-	-
Cc1cccc2c(=O)cc(CSc3ccccc3NC(=O)c3cccc(Cl)c3)[nH]c12	-	-
COc1ccc(CCNc2nc(-c3sc(C)nc3C)cs2)cc1OC	?	-
FC(F)(F)c1ccc(Cl)c(N/N=C/c2ccc(N3CCOCC3)s2)c1	10µM	-
Cc1cc(NC(=O)CSc2nc3ccccc3c(=O)n2C2CCCC2)no1	-	-
COc1cc(C)ccc1OCCSc1nc2ccc(NC(=O)c3ccco3)cc2s1	?	-
CCC(=O)N1CCc2cc(S(=O)(=O)NC(C(=O)NCc3ccccc3Cl)C(C)C)ccc21 (stereo not drawn)	-	-
COc1ccc(OC)c(Nc2nc(-c3cccs3)cs2)c1	?	-
CCOC(=O)c1cccc(NC(=O)Cn2ncc3c(=O)oc4ccccc4c32)c1	-	-
COc1ccc(C2=C(N3CCN(c4cccc(C)c4C)CC3)c3ccccc3C2=O)cc1	-	-
NCS(=O)(=O)O	-	-
CCOc1ccccc1-n1nnc(-c2nc(-c3ccccc3)no2)c1N	-	-
O=C(c1ccc2c(c1)N(Cc1ccc(F)cc1)CCS2)N1CCN(c2ccccc2)CC1	-	-
CCCCC(=O)Nc1nc(C)c(-c2csc(Nc3cc(Cl)ccc3OC)n2)s1	10µM	-
O=C(CCn1ccc2cc(S(=O)(=O)N3CCCC3)ccc21)NCc1cccc(Br)c1	-	-
SMILES	Cruzain inh noDet	Cruzain Triton
CCc1ccccc1Nc1sc(C(=O)c2cccc(OC)c2)c(N)c1S(=O)(=O)c1ccccc1	7.94µM	-
O=C(CSc1nncn2c1cc1occc12)Nc1ccccc1C(F)(F)F	-	-
COCCn1c(-c2ccco2)nc2nc3ccccc3nc21	-	28µM
Clc1ccccc1CN1CCN(c2ccccc2Cl)CC1	-	-
Cc1ccccc1-c1nc2cc(NC(=O)COc3ccc(F)cc3)ccc2o1	-	-
COc1cc(CN(C(=O)c2ccc(OC(C)C)cc2)c2ccccn2)cc(OC)c1OC	?	-
COC(=O)c1ccc(NC(=O)Cc2coc3cc(C)ccc23)cc1	-	-
Cc1ccccc1CN1c2ccccc2-c2nc(SCC(=O)Nc3cc(F)ccc3F)ncc2S1(=O)=O	-	-
CN(C(=O)CSc1nc2ncccc2o1)c1ccc(F)cc1	-	-
CCOc1ccc(C(=O)c2cnc3ccc(Cl)cc3c2S(=O)(=O)c2ccc(C)cc2)cc1	-	-
CN(C)CCN1CCc2ccccc21	-	-
C=CCn1c(C)cc(-c2csc(N)n2)c1C	?	-
Cc1ccc(-c2nnc(SCC(=O)c3ccc(Cl)cc3)n2-c2ccccc2)cc1	-	-
CC(=O)Nc1ccc(-c2c(C)cc3oc(=O)cc(-c4ccccc4)c3c2C)cc1	-	-
